In PubChem BioAssay (Tox21) one finds Potency and viability change, negative = cytotoxic data, which are given here for 40 compounds.

Inconclusive results are not listed. A call without a number means that no potency is given here. Activity calls are given as the source filed them. Calls come from the whole dose curve; as a rule, active = well fitted cell-killing curve with a large enough effect in the repeat runs; inconclusive = weak or mixed curves, or effect the other way; inactive = flat fitted curve, though single readings scatter.
Potency is the fitted concentration of half-maximal effect.

The nature of this assay: cAMP Responsive Elements (CRE) small molecule antagonists, cell-based qHTS assay: qHTS cell viability counter screen (AID 2060913). Note: nearly all actives have a fitted effect of over 40% in size. The note with it: CRE-bla HEK293T viability, CellTiter-Glo luminescence, 5 h; series mostly up to 92.4 µM. The method, boiled down:
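CRE-bla HEK293T cells were seeded in assay medium with 10% dialyzed FBS, incubated 18 hrs at 37 C, then exposed to compounds plus 0.25 uM final NKH477 for 3 hrs. Viability was read by CellTiter-Glo luminescence after 30 min, in the same wells.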
For `CCCCCCCCSCCO`, the Potency result is “inactive”.
Still for that read-out and setting: next, `ClCCOCCOCCCl`: “inactive”.
Same read-out and setting: next, `O=C(O)c1ccc2cc(O)ccc2c1`: “inactive”; `CCOc1ccc2c(c1)C(C)=CC(C)(C)N2`: “inactive”; `CCCCCCCCN`: “inactive”.
On the same count and under the same terms, next, `CCCCCCOc1ccccc1C(N)=O`: “inactive”; `NC(=O)Nc1nc2ccccc2[nH]1`: “inactive”.
With `O=C(Nc1ccccc1)OCC(CN1CCCCC1)OC(=O)Nc1ccccc1` (stereo not given), the Potency entry was “inactive”.
On the same count and under the same terms, next, `NC(=O)c1ccc([N+](=O)[O-])cc1`: “inactive”.
On the same count and under the same terms, next, `CCCN(CCc1cccs1)[C@H]1CCc2c(O)cccc2C1`: “inactive”; `O=C(Nc1ccc(Cl)cc1)Nc1ccc(Cl)c(C(F)(F)F)c1`: 26.6 µM (active); `CCC(CO)(CO)CO`: “inactive”.
As to `CCCCCCCCCCCBr`, the Potency entry was “inactive”.
Still for that read-out and setting: next, `COc1cc(C(=O)NCc2ccc(OCCN(C)C)cc2)cc(OC)c1OC`: “inactive”.
Still for that read-out and setting: next, `CC(O)C(C)O` (stereo not given): “inactive”.
On the same count and under the same terms, next, `COc1ccc(C(=O)NCc2ccc(OCCN(C)C)cc2)cc1OC`: “inactive”; `C1N2CN3CN1CN(C2)C3`: “inactive”; `CCC(C)CCCC(C)(C)O` (stereo not given): “inactive”.
Take `C[Si]1(C)O[Si](C)(C)O[Si](C)(C)O1`: the Potency entry is “inactive”.
Consider `Clc1ccccc1-c1nc(-c2ccncc2)no1`, for which the Potency result is “inactive”.
Still for that read-out and setting: next, `CCCCCCCCCCCC(=O)NCCCN(C)C`: 61.1 µM (active).
With `CCN1CCCC(OC(=O)C(c2ccccc2)c2ccccc2)C1` (stereo not given), the Potency entry is “inactive”.
Still for that read-out and setting: next, `OCc1cccc(Oc2ccccc2)c1`: “inactive”; `CN1CCN(N)CC1`: “inactive”.
Take `N[C@@H](COP(=O)(O)O)C(=O)O`: the viability change, negative = cytotoxic was 4.6% [at 18.9 µM] (inactive).
For `O=C1CCN(c2ccccc2)N1`, the Potency entry is “inactive”.
Still for that read-out and setting: next, `OCCOCCOCCOCCO`: “inactive”; `CCOC(=O)c1c(N)sc2c1CCN(Cc1ccccc1)C2`: “inactive”.
With `CC(=O)Oc1ccc(C(c2ccc(OC(C)=O)cc2)c2ccccn2)cc1`, the Potency result is “inactive”.
On the same count and under the same terms, next, `Cc1ccccc1C`: “inactive”; `CC(C(=O)O)c1ccc(/C=C2\CCCCC2=O)cc1` (stereo not given): “inactive”; `C=CC(=O)N1CCOCC1`: “inactive”.
Same read-out and setting: next, `O=C(O)c1ccccc1-c1ccc(C(F)(F)F)cc1`: “inactive”; `CO`: “inactive”.
The same measure, in the same setting: next, `COc1ccc2cc3[n+](cc2c1OC)CCc1cc2c(cc1-3)OCO2`: “inactive”.
For the compound `CO[C@H]1C=CO[C@@]2(C)Oc3c(C)c(O)c4c(O)c(cc(O)c4c3C2=O)NC(=O)/C(C)=C\C=C/[C@H](C)[C@H](O)[C@@H](C)[C@@H](O)[C@@H](C)[C@H](OC(C)=O)[C@@H]1C`, the Potency entry is “inactive”.
Still for that read-out and setting: next, `CC(=O)SC[C@@H](Cc1ccccc1)C(=O)NCC(=O)OCc1ccccc1`: “inactive”; `CCCCCCCCS`: “inactive”; `Cc1cc(S(=O)(=O)O)ccc1N=Nc1c(O)ccc2ccccc12`: “inactive”.
Still for that read-out and setting: next, `Nc1ccc([N+](=O)[O-])cc1O`: “inactive”.
